Results from ChEMBL document CHEMBL4303097 (2020).
Whole data set: some 1,500 compounds, median “Inhibition index” near 0.17, cut for the highest 2% near 1.3. The list comes from a sample in which the highest values are over-represented; it also holds similar structures and randomly drawn compounds.

Test system: SARS-CoV-2
Test: Inhibition of cell viability relative to arbidol control (inhibition index > 1 indicates higher activity) measured by fluorescence (OD590nm) in Vero E6 cells infected with SARS-CoV-2 (strain BavPat1) at MOI 0.002 after 72hrs
Format: functional, Chlorocebus sabaeus, Vero C1008

Row | Structure (SMILES) | Inhibition index
1 | CC[C@H](C)C(=O)O[C@H]1C[C@H](O)C=C2C=C[C@H](C)[C@H](CC[C@@H](O)C[C@@H](O)CC(=O)O)[C@H]21 [PRAVASTATIN] | 0.3233
2 | CCOC(=O)O[C@]1(C(=O)COC(=O)CC)CC[C@H]2[C@@H]3CCC4=CC(=O)C=C[C@]4(C)[C@H]3[C@@H](O)C[C@@]21C [PREDNICARBATE] | 1.368
3 | CCN(CC)CCCC(C)Nc1c2ccc(Cl)cc2nc2ccc(OC)cc12.Cl.Cl.O.O (centres undefined) [QUINACRINE HYDROCHLORIDE] | -0.1724
4 | Clc1cc(Cl)c(OCC#CI)cc1Cl [HALOPROGIN] | -0.09794
5 | CN(C)[C@@H]1C(O)=C(C(N)=O)C(=O)[C@@]2(O)C(O)=C3C(=O)c4c(O)ccc(Cl)c4[C@@](C)(O)[C@H]3C[C@@H]12.Cl [CHLORTETRACYCLINE HYDROCHLORIDE] | 0.03495
6 | CC12CC3CC(C)(C1)CC(N)(C3)C2.Cl [MEMANTINE HYDROCHLORIDE] | 0.5095
7 | COc1cc2nc(N3CCN(C(=O)C4CCCO4)CC3)nc(N)c2cc1OC.Cl (centres undefined) | -0.01131
8 | Nc1nc2[nH]cc(CCc3ccc(C(=O)N[C@@H](CCC(=O)[O-])C(=O)[O-])cc3)c2c(=O)[nH]1.[Na+].[Na+] [PEMETREXED DISODIUM] | 0.05416
9 | CC(C)NCC(O)COc1ccc(CCOCC2CC2)cc1.Cl (centres undefined) [BETAXOLOL HYDROCHLORIDE] | 0.6286
10 | COc1ccc(-c2noc(CC(=O)O)c2-c2ccc(OC)cc2)cc1 [MOFEZOLAC] | 0.1442
11 | CC[C@H]1OC(=O)[C@H](C)[C@@H](O[C@H]2C[C@@](C)(OC)[C@@H](O)[C@H](C)O2)[C@H](C)[C@@H](O[C@@H]2O[C@H](C)C[C@H](N(C)C)[C@H]2O)[C@](C)(O)C[C@@H](C)CN(C)[C@H](C)[C@@H](O)[C@]1(C)O [AZITHROMYCIN] | 1.487
12 | CCOC(=O)c1c(N)sc2c1CCN(Cc1ccccc1)C2.Cl | 0.8505
13 | CCC(=O)O[C@]1(C(=O)CCl)[C@@H](C)C[C@H]2[C@@H]3CCC4=CC(=O)C=C[C@]4(C)[C@@]3(F)[C@@H](O)C[C@@]21C [CLOBETASOL PROPIONATE] | 0.2335
14 | C[C@@H](O)[C@H]1C(=O)N2C(C(=O)O)=C(SCCNC=N)C[C@H]12 [IMIPENEM ANHYDROUS] | 0.0698
15 | COc1c(-c2ccc3cc(NS(C)(=O)=O)ccc3c2)cc(-n2ccc(=O)[nH]c2=O)cc1C(C)(C)C [DASABUVIR] | 0.184
16 | CC(CCc1ccccc1)NCC(O)c1ccc(O)c(C(N)=O)c1.Cl (centres undefined) [LABETALOL HYDROCHLORIDE] | 0.3584
17 | CN1CCC(=C2c3ccccc3CCc3cccnc32)CC1.O=C(O)/C=C\C(=O)O.O=C(O)/C=C\C(=O)O [AZATADINE MALEATE] | 0.8296
18 | Cc1[nH]cnc1CN1CCc2c(c3ccccc3n2C)C1=O.Cl [ALOSETRON HYDROCHLORIDE] | 0.152
19 | C[C@]12CCC(=O)C=C1C=C[C@@H]1[C@@H]2CC[C@@]2(C)[C@H]1CC[C@@]2(O)CCC(=O)[O-].[K+] [CANRENOATE POTASSIUM] | 0.2042
20 | C[C@]12CCC3=C4CCC(=O)C=C4CC[C@H]3[C@@H]1CC[C@@]2(O)CC#N [DIENOGEST] | 0.1822
21 | CN1CCN(CCCN2c3ccccc3Sc3ccc(C(F)(F)F)cc32)CC1.Cl.Cl [TRIFLUOPERAZINE HYDROCHLORIDE] | -0.1697
22 | CCOC(=O)NNc1nncc2ccccc12.Cl [TODRALAZINE HYDROCHLORIDE] | -0.005099
23 | O=C1O[C@H]([C@@H](O)CO)C(O)=C1O [ASCORBIC ACID] | 0.2513
24 | Cl.O.O.O=C1CC[C@@]2(O)[C@H]3Cc4ccc(O)c5c4[C@@]2(CCN3CC2CC2)[C@H]1O5 | 0.1496
25 | Cl.Oc1ccc2c3c1O[C@H]1[C@@H](O)CC[C@@]4(O)[C@@H](C2)N(CC2CCC2)CC[C@]314 [NALBUPHINE HYDROCHLORIDE] | 0.2089

Row | Structure (SMILES) | Inhibition index
26 | C[C@]12C=CC(=O)C=C1CC[C@@H]1[C@@H]2[C@@H](O)C[C@@]2(C)[C@H]1CC[C@]2(O)C(=O)CO [PREDNISOLONE] | 0.3132
27 | CN(C)CCCN1c2ccccc2[S+]([O-])c2ccc(Cl)cc21 (centres undefined) [CHLOROPROMAZINE SULFOXIDE] | 0.938
28 | CN(C)CCCN1c2ccccc2Sc2ccccc21.Cl [PROMAZINE HYDROCHLORIDE] | 1.161
29 | CC(C)=C/C(C)=N/Nc1nncc2ccccc12 [BUDRALAZINE] | 1.549
30 | CC(C)(C)NC[C@H](O)c1ccc(O)c(CO)c1.Cl [LEVALBUTEROL HYDROCHLORIDE] | 1.311
31 | Brc1c(NC2=NCCN2)ccc2nccnc12.O=C(O)C(O)C(O)C(=O)O | 0.355
32 | CC[C@]12CCCN3CCc4c(n(c5ccccc45)[C@@](O)(C(=O)OC)C1)[C@@H]32 [VINCAMINE] | 0.1041
33 | CC(C)NCC(O)c1ccc2ccccc2c1.Cl (centres undefined) | 0.8858
34 | CC(C)OC(=O)CCC/C=C\C[C@H]1[C@H](CC[C@@H](O)CCc2ccccc2)[C@@H](O)C[C@H]1O | 0.1555
35 | C[C@H]1O[C@@H](O[C@H]2[C@@H](O)C[C@H](O[C@H]3[C@@H](O)C[C@H](O[C@H]4CC[C@@]5(C)[C@H](CC[C@@H]6[C@@H]5C[C@@H](O)[C@]5(C)[C@@H](C7=CC(=O)OC7)CC[C@]65O)C4)O[C@@H]3C)O[C@@H]2C)C[C@H](O)[C@@H]1O [DIGOXIN] | 0.2267
36 | C[C@]12CCC(=O)C(O)=C1CC[C@@H]1[C@@H]2CC[C@]2(C)C(=O)CC[C@@H]12 [FORMESTANE] | 1.365
37 | C[C@]12CC[C@H](O)C[C@@H]1CC[C@@H]1[C@@H]2CC[C@]2(C)C(=O)CC[C@@H]12 [EPIANDROSTERONE] | 1.075
38 | C=CC[C@]1(O)CC[C@H]2[C@@H]3CCC4=CC(=O)CCC4=C3C=C[C@@]21C [ALTRENOGEST] | 0.8504
39 | CC(NCCc1ccc(O)cc1)C(O)c1ccc(O)cc1.Cl (centres undefined) [RITODRINE HYDROCHLORIDE] | 0.3972
40 | CC1(C)S[C@@H]2[C@H](NC(=O)[C@H](N)c3ccccc3)C(=O)N2[C@H]1C(=O)OC1OC(=O)c2ccccc21.Cl (some centres undefined) [TALAMPICILLIN HYDROCHLORIDE] | 0.5053
41 | C[C@]12Cc3c[nH]nc3C[C@@H]1CC[C@@H]1[C@@H]2CC[C@@]2(C)[C@H]1CC[C@]2(C)O [STANOZOLOL] | 0.4173
42 | CN(C)N=Nc1[nH]cnc1C(N)=O | -0.0106
43 | COc1ccc(C[C@@H]2c3cc(OC)c(OC)cc3CC[N@+]2(C)CCC(=O)OCCCCCOC(=O)CC[N@@+]2(C)CCc3cc(OC)c(OC)cc3[C@H]2Cc2ccc(OC)c(OC)c2)cc1OC.O=S(=O)([O-])c1ccccc1.O=S(=O)([O-])c1ccccc1 [CISATRACURIUM BESYLATE] | 1.338
44 | Cc1nccn1CC1CCc2c(c3ccccc3n2C)C1=O.Cl (centres undefined) | 1.665
45 | CCCSS/C(CCO)=C(\C)N(C=O)Cc1cnc(C)nc1N | 0.2056
46 | C=C1/C(=C\C=C2/CCC[C@]3(C)[C@@H]([C@H](C)CCCC(C)C)CC[C@@H]23)C[C@@H](O)C[C@@H]1O [ALFACALCIDOL] | -0.1396
47 | CCC(=O)O[C@@H]1CC(=O)O[C@H](C)C/C=C/C=C/[C@H](O)[C@H](C)C[C@H](CC=O)[C@H](O[C@@H]2O[C@H](C)[C@@H](O[C@H]3C[C@@](C)(O)[C@@H](OC(=O)CC)[C@H](C)O3)[C@H](N(C)C)[C@H]2O)[C@H]1OC [MIDECAMYCIN] | 0.09553
48 | COCC1=C(C(=O)OC(C)OC(=O)OC(C)C)N2C(=O)[C@@H](NC(=O)/C(=N\OC)c3csc(N)n3)[C@H]2SC1 (some centres undefined) [CEFPODOXIME PROXETIL] | 0.5603
49 | CCC1(c2cccc(O)c2)CCCCN(C)C1.Cl (centres undefined) [MEPTAZINOL HYDROCHLORIDE] | 1.137
